This note sets out measurements from PMC7862700, “An all-to-all approach to the identification of sequence-specific readers for epigenetic DNA modifications on cytosine”.

What all share (assay): DAPPL (digital affinity profiling via proximity ligation, sequencing); 10 mM Tris-HCl pH 7.5, 50 mM NaCl, 1 mM DTT, 4% glycerol, room temperature, 30 min; GST-TFs on glutathione beads, 16-mer random dsDNA library, 0.1% formaldehyde crosslink after washing; high values mean tight binding
What all share (conditions): protein: recombinant; tags: N-terminal GST; dsDNA, one strand shown

One assay concerns the target T1, FLI1 (Homo sapiens, UniProt Q01543 1-452).
T1 sequence: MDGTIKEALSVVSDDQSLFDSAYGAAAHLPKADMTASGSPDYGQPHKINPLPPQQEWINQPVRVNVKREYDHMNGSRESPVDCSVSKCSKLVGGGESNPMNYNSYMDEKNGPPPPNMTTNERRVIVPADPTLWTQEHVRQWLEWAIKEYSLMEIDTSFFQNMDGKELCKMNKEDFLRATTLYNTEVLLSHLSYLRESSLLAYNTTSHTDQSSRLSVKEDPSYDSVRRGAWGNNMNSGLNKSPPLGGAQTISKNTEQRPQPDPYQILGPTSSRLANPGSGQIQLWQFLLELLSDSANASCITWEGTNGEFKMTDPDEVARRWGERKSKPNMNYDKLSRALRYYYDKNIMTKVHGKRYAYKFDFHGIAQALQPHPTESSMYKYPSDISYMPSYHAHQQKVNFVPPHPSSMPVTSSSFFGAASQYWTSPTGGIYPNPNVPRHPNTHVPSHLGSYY
In outline: (§1)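 Binding signal is given per hexamer as its read frequency for a factor divided by its frequency in the tag-only sample. GST-fused human transcription factors were expressed in yeast, captured on glutathione beads, barcoded with DNA and pooled with that sample, then incubated with 200 nmole of a 16-mer random double-stranded DNA library in Tris/NaCl/DTT/glycerol buffer for 30 min at room temperature. The pools were then washed, crosslinked, proximity-ligated, amplified by PCR and sequenced on an Illumina NextSeq500.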

The target of another assay is T2, ELK1 (Homo sapiens, UniProt P19419 1-428).
T2 sequence: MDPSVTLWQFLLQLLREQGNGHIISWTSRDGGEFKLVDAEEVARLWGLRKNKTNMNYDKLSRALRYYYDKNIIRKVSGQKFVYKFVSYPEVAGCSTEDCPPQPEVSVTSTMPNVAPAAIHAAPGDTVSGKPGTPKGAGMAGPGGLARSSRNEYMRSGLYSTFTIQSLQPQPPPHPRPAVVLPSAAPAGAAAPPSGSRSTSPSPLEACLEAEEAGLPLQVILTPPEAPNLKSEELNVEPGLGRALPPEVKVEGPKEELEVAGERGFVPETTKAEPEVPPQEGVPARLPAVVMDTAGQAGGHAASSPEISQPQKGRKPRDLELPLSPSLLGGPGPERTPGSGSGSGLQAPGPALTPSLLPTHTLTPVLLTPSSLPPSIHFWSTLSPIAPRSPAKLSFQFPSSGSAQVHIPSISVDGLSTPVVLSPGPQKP
In outline: as §1

The next assay concerns the target T3, GABPA (Homo sapiens, UniProt Q06546 1-454).
T3 sequence: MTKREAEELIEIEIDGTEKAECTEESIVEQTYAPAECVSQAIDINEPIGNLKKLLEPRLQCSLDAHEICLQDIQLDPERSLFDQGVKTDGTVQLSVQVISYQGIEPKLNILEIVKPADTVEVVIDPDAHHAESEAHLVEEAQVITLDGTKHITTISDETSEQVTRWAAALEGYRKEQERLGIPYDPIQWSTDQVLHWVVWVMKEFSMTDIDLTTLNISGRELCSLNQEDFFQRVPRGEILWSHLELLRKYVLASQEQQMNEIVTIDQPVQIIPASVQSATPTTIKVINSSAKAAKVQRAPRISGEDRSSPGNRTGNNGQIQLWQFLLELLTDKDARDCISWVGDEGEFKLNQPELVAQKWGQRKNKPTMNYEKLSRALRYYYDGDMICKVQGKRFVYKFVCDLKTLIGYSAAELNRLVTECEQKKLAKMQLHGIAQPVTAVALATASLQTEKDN
The method in brief: as §1

The target in another assay is T4, ERG (Homo sapiens, UniProt P11308 1-479).
T4 sequence: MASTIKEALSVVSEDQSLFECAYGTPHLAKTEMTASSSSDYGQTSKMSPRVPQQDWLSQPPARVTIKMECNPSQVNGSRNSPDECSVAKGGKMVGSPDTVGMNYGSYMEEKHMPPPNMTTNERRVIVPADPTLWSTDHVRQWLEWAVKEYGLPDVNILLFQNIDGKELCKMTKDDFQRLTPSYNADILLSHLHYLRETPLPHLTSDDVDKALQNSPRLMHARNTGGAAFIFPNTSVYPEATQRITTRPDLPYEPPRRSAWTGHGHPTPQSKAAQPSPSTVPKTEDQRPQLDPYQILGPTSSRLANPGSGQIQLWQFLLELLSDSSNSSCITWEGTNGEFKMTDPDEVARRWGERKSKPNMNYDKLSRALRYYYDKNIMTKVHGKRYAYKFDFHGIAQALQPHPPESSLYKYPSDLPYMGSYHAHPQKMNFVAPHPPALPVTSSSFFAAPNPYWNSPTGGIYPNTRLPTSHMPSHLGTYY
The method in brief: as §1

For a further assay, the target named is ELF1 (Homo sapiens, UniProt P32519 1-619). The method in brief: as §1
Sequence of ELF1 (P32519 whole entry): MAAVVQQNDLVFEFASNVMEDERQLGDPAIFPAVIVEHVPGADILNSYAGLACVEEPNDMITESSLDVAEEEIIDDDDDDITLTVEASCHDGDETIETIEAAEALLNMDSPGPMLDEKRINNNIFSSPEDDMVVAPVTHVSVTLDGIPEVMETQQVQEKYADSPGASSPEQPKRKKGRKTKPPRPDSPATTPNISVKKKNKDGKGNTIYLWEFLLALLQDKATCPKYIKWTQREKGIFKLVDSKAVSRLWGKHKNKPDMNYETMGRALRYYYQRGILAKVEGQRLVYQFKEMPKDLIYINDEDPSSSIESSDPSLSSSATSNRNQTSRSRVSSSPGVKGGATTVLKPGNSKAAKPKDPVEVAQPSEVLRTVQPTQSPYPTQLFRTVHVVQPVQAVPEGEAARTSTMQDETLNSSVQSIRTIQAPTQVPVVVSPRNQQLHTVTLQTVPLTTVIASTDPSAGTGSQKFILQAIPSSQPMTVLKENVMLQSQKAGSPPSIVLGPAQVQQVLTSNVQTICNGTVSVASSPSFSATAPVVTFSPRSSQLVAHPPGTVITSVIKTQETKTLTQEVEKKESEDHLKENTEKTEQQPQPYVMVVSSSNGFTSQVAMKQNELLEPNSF
The target in another assay is T5, EHF (Homo sapiens, UniProt Q9NZC4 1-300).
T5 sequence: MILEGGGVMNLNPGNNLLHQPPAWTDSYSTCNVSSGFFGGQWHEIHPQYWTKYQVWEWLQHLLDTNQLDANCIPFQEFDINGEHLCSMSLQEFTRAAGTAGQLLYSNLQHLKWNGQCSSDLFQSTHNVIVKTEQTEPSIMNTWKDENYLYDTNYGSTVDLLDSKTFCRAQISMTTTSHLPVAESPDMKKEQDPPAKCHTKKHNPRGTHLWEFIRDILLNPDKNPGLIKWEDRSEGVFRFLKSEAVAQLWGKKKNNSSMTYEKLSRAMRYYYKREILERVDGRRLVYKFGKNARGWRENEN
In outline:
as §1

A further assay has as its target SPI1 (Homo sapiens, UniProt P17947 1-270). In outline:
as §1

The target in another assay is SPIB (Homo sapiens, UniProt Q01892 1-262). The method in brief:
as §1

The target in the next assay is T6, ELK3 (Homo sapiens, UniProt P41970 1-407).
T6 sequence: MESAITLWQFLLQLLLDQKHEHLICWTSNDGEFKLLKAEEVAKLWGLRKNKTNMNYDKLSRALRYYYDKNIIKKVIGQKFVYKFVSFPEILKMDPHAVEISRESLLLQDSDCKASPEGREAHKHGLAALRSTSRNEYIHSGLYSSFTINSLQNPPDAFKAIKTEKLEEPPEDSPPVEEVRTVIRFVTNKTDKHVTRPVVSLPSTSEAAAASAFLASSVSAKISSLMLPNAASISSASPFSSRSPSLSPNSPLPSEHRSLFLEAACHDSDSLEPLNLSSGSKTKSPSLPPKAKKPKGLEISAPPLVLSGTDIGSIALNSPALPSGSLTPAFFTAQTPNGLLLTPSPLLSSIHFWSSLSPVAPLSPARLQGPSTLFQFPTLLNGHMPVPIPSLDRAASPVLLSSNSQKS
In outline:
as §1

The target of a further assay is T7, FEV (Homo sapiens, UniProt Q99581 1-238).
T7 sequence: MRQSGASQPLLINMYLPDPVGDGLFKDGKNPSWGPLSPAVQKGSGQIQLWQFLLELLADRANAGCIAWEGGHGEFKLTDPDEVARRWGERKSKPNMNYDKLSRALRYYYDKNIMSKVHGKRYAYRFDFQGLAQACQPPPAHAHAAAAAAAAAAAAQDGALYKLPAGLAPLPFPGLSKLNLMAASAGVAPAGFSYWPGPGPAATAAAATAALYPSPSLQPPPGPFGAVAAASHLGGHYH
The method in brief: as §1

The target in a further assay is ETV5 (Homo sapiens, UniProt P41161 1-510). The method in brief:
as §1

A further assay has as its target T8, SPIC (Homo sapiens, UniProt Q8N5J4 1-248).
T8 sequence: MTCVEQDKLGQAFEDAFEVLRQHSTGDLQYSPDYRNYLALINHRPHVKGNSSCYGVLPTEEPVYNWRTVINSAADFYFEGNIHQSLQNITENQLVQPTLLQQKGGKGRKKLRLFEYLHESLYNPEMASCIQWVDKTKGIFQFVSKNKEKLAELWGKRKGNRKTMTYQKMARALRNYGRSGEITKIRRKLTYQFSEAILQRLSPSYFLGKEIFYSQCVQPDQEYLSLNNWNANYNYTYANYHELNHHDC
The method in brief: as §1

The next assay has as its target ELF4 (Homo sapiens, UniProt Q99607 1-663). In outline: as §1
Another assay deals with T9, ELK4 (Homo sapiens, UniProt P28324-2 1-405).
T9 sequence: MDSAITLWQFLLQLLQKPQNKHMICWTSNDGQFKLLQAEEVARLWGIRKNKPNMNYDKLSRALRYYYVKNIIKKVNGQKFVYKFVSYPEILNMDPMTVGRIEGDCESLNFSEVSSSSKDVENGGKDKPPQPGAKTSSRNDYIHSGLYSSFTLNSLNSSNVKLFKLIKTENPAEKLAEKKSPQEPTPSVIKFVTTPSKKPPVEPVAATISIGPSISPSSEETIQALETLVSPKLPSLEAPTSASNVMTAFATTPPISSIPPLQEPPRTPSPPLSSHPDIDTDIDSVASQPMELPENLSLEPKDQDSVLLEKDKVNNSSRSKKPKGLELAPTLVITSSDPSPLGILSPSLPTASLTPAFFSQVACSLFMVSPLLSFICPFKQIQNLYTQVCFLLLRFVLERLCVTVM
The method in brief:
as §1

Another assay addresses T10, ETV2 (Homo sapiens, UniProt O00321 1-342).
T10 sequence: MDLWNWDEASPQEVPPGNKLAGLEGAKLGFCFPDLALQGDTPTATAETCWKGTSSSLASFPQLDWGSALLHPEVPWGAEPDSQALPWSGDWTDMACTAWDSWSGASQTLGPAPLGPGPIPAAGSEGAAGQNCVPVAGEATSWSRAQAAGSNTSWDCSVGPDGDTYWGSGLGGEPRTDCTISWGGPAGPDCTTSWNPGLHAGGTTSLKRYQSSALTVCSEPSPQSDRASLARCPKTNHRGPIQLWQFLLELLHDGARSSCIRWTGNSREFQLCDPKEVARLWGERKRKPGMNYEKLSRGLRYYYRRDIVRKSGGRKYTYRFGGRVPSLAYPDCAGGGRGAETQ
The method in brief:
as §1

Another assay deals with ETV1 (Homo sapiens, UniProt P50549 1-477). In outline: as §1
Sequence of ETV1 (P50549 whole entry): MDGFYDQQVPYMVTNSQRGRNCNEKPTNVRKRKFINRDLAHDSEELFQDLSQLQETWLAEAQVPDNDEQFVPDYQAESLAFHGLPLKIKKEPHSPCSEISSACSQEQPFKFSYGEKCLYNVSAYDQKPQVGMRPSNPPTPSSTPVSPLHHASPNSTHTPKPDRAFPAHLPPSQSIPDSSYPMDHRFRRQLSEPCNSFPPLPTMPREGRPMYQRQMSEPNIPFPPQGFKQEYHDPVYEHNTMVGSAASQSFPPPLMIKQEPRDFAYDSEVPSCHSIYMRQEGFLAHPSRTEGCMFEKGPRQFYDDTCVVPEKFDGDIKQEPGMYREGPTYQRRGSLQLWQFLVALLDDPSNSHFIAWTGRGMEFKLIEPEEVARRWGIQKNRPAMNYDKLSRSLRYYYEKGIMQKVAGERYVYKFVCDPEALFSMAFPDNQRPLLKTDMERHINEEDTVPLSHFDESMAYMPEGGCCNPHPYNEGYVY
Another assay deals with T11, ELF3 (Homo sapiens, UniProt P78545 1-371).
T11 sequence: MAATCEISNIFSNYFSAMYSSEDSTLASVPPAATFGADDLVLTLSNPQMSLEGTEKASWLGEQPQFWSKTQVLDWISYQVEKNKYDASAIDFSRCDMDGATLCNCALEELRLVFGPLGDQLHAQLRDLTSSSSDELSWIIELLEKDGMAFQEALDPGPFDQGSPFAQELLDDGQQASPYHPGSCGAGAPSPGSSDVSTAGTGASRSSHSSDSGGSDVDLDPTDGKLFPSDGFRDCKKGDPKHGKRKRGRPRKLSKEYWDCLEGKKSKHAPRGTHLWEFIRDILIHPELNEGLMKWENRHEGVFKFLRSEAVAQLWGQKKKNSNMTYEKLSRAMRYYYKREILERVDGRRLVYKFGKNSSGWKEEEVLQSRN
The method in brief: as §1

Sequence of ELF4 (Q99607 whole entry): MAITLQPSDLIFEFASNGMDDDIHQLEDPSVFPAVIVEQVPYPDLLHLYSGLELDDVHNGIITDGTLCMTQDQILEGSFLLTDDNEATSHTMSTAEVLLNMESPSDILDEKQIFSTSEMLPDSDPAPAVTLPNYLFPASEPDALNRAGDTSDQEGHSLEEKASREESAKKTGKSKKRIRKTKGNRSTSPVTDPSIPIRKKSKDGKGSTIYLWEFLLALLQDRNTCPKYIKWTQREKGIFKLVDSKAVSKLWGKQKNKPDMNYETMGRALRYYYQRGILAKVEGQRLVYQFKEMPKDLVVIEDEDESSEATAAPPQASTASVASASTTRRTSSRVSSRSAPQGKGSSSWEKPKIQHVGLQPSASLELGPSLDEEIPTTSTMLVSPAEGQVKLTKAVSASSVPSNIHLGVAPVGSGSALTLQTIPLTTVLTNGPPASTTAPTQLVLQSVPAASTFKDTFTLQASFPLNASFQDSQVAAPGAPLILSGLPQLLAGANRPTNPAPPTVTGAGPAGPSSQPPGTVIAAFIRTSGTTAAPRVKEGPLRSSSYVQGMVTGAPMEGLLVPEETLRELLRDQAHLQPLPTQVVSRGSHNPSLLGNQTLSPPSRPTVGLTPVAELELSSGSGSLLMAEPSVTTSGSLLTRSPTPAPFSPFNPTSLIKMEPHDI
Sequence of SPIB (Q01892 whole entry): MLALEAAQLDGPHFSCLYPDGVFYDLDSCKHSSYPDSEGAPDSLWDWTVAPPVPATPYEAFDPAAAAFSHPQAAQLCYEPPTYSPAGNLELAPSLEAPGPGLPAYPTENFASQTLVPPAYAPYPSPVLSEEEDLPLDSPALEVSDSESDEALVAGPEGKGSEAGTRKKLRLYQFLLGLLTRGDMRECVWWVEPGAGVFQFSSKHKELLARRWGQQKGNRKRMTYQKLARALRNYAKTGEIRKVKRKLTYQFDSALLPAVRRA
Sequence of ETV5 (P41161 whole entry): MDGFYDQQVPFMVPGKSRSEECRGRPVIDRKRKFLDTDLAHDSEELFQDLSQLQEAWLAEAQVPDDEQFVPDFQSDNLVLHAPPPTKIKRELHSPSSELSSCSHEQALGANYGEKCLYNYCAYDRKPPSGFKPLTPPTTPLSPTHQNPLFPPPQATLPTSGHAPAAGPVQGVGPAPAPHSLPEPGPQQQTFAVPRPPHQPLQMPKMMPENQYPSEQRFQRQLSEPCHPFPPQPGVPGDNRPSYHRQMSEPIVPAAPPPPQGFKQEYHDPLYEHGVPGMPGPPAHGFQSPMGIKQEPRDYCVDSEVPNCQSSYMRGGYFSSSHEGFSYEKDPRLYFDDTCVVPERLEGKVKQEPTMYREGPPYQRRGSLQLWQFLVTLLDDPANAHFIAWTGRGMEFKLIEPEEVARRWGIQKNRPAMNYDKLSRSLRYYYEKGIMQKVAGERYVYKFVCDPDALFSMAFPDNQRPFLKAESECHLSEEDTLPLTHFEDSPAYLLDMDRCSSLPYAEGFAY

Turning to GCACTG, the binding signal with FLI1 was 1.18 fold enrichment (6-mer frequency, TF over GST control); in the assay with ELK1, 1.12 fold enrichment (6-mer frequency, TF over GST control); with GABPA, 1.14 fold enrichment (6-mer frequency, TF over GST control); in the assay with ERG, 1.07 fold enrichment (6-mer frequency, TF over GST control); with ELF1, 1.1 fold enrichment (6-mer frequency, TF over GST control); with EHF it was 1.12 fold enrichment (6-mer frequency, TF over GST control). Further, the binding signal in the assay with SPI1 is 1.14 fold enrichment (6-mer frequency, TF over GST control); in the assay with SPIB, 1.05 fold enrichment (6-mer frequency, TF over GST control); in the assay with ELK3, 1.06 fold enrichment (6-mer frequency, TF over GST control); with FEV, 1.12 fold enrichment (6-mer frequency, TF over GST control); with ETV5, 1.05 fold enrichment (6-mer frequency, TF over GST control); with SPIC, 1.08 fold enrichment (6-mer frequency, TF over GST control). Also, the binding signal with ELF4 was 1.07 fold enrichment (6-mer frequency, TF over GST control); with ELK4, 1.03 fold enrichment (6-mer frequency, TF over GST control); with ETV2, 1.22 fold enrichment (6-mer frequency, TF over GST control); with ETV1, 1.08 fold enrichment (6-mer frequency, TF over GST control).

Regarding ATGTCA, the binding signal was 1.14 fold enrichment (6-mer frequency, TF over GST control) with FLI1; 1.1 fold enrichment (6-mer frequency, TF over GST control) in the assay with ELK1; 1.14 fold enrichment (6-mer frequency, TF over GST control) with GABPA; 1.17 fold enrichment (6-mer frequency, TF over GST control) with ERG; 1.16 fold enrichment (6-mer frequency, TF over GST control) with ELF1; 1.15 fold enrichment (6-mer frequency, TF over GST control) with EHF. Also, the binding signal with SPI1 is 1.08 fold enrichment (6-mer frequency, TF over GST control); with SPIB, 1.19 fold enrichment (6-mer frequency, TF over GST control); with ELK3 it was 1.02 fold enrichment (6-mer frequency, TF over GST control); with FEV it was 1.03 fold enrichment (6-mer frequency, TF over GST control); with ETV5, 1.08 fold enrichment (6-mer frequency, TF over GST control); with SPIC, 1.21 fold enrichment (6-mer frequency, TF over GST control). The binding signal with ELF4 is 1.19 fold enrichment (6-mer frequency, TF over GST control); with ELK4 it was 1.14 fold enrichment (6-mer frequency, TF over GST control); in the assay with ELF3 it was 1.28 fold enrichment (6-mer frequency, TF over GST control); with ETV1 it was 1.11 fold enrichment (6-mer frequency, TF over GST control).
